Reference: PubChem BioAssay (NCI)
The panel holds about 79,000 compounds, 15% with a hit somewhere; the sample as a whole holds those more often. Activity calls are given as the source filed them. Cut-off read from the data, not from the text of the source: active = growth inhibition above about 70%; inactive = the rest.

Assays:
[1] = NCI Yeast Anticancer Drug Screen. Data for the sgs1 strain (AID 173);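 note: 0% = growth of vehicle-only control cultures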; conditions: S. cerevisiae sgs1 mutant, hits give high values
In short: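 A genetically defined yeast mutant is incubated with the test compound, and its growth is compared to that of the same strain given vehicle.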

[2] = NCI Yeast Anticancer Drug Screen. Data for the mlh1 rad18 strain (AID 175); conditions: S. cerevisiae mlh1 rad18 strain growth inhibition, hits give high values
In short: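 Steps: expose repair-defective yeast to compound; measure growth; express inhibition against vehicle-treated controls.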

[3] = NCI Yeast Anticancer Drug Screen. Data for the rad18 strain (AID 177); conditions: S. cerevisiae rad18 mutant growth inhibition, hits give high values
In short: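 Measured value is growth inhibition of a yeast strain bearing a DNA repair alteration, referenced to vehicle-treated cells.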

[4] = NCI Yeast Anticancer Drug Screen. Data for the rad52 strain (AID 147);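 note: 0% = growth of vehicle-treated control cultures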; conditions: S. cerevisiae rad52 mutant growth inhibition, hits give high values
In short: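 Here a repair-compromised yeast strain receives each compound; its growth is then quantified and normalised to vehicle-only controls.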

[5] = NCI Yeast Anticancer Drug Screen. Data for the rad50EPP+ strain (AID 151);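 note: 0% = growth of vehicle-treated control cultures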; conditions: S. cerevisiae rad50 mutant strain, hits give high values
In short: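 Read-out is yeast growth inhibition relative to vehicle; cells used were the rad50EPP+ strain.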

[6] = NCI Yeast Anticancer Drug Screen. Data for the mgt1 strain (AID 153); conditions: S. cerevisiae mgt1 mutant growth inhibition, hits give high values
In short: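 Measured: inhibition of mgt1 yeast growth by compound, normalized to vehicle-treated cultures.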

[7] = NCI Yeast Anticancer Drug Screen. Data for the rad50 strain (AID 155);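 note: 0% = growth of vehicle-only cultures of the same strain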; conditions: S. cerevisiae rad50 strain growth inhibition, hits give high values
In short: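 A DNA repair-deficient yeast mutant serves as the test organism; compound-induced growth inhibition is calculated against vehicle-treated cells.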

[8] = NCI Yeast Anticancer Drug Screen. Data for the mec2-1 strain (AID 157); conditions: S. cerevisiae mec2-1 strain, hits give high values
In short: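 Using mec2-1 yeast: add compound, measure growth, express inhibition versus vehicle-treated cultures.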

[9] = NCI Yeast Anticancer Drug Screen. Data for the rad14 strain (AID 159);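 note: 0% = growth of vehicle-treated control cultures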; conditions: S. cerevisiae rad14 strain growth inhibition, hits give high values
In short: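 Vehicle-treated cultures served as the baseline for growth inhibition of a DNA repair-mutant yeast strain exposed to each compound.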

[10] = NCI Yeast Anticancer Drug Screen. Data for the sgs1 mgt1 strain (AID 161);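 note: 0% = growth of cultures given vehicle only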; conditions: S. cerevisiae sgs1 mgt1 strain, hits give high values
In short: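 Percent growth inhibition was derived by comparing compound-exposed mutant yeast with vehicle-exposed cultures. The strain carries alterations in DNA damage repair.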

[11] = NCI Yeast Anticancer Drug Screen. Data for the CLN2oe strain (AID 163);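 note: 0% = growth of vehicle-only control cultures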; conditions: S. cerevisiae CLN2oe strain, hits give high values
In short: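 Whole-cell yeast growth assay. A strain engineered for altered cell-cycle control received compound, and inhibition relative to vehicle-treated cultures was recorded.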

[12] = NCI Yeast Anticancer Drug Screen. Data for the cln2 rad14 strain (AID 165);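 note: 0% = growth equal to vehicle treated cultures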; conditions: S. cerevisiae cln2 rad14 strain, hits give high values
In short: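 Yeast strain cln2 rad14, bearing defects in cell cycle control and DNA repair, serves as the test system; values reflect growth inhibition compared with vehicle.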

[13] = NCI Yeast Anticancer Drug Screen. Data for the bub3 strain (AID 167); conditions: S. cerevisiae bub3 mutant strain, hits give high values
In short: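 Inhibition values come from growth of compound-treated mutant yeast normalised to vehicle-treated controls.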

[14] = NCI Yeast Anticancer Drug Screen. Data for the wt2 strain (AID 169);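 note: 0% = growth of vehicle-treated yeast cultures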; conditions: S. cerevisiae wt2 strain growth inhibition, hits give high values
In short: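 Treated yeast vs. vehicle-treated yeast: growth inhibition determined.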

[15] = NCI Yeast Anticancer Drug Screen. Data for the mlh1 strain (AID 171);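 note: 0% = growth of vehicle-treated control cultures of the same strain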; conditions: S. cerevisiae mlh1 strain growth inhibition, hits give high values
In short: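 A yeast strain with a defined genetic lesion serves as the test organism. Cultures receive compound or vehicle, and growth is measured.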

[16] = at 5.0 µM (retest, dose inferred, filed as 0.5)
[17] = at 50.0 µM (retest, dose inferred, filed as 5.0)

Measured: growth inhibition

c1cc2c(cc1C1OC[C@H]3[C@@H](c4ccc5c(c4)OCO5)OC[C@@H]13)OCO2 (some centres undefined)
inactive: [1]; at 1.2 µM -16% | [1]; at 3.7 µM -11% | [1]; at 11.0 µM 3% | [1]; at 33.0 µM 9% | [1]; at 100.0 µM 15% | [2]; [16] 7% | [2]; [17] 17% | [2]; at 50.0 µM 27.6% | [3]; at 1.2 µM -10% | [3]; at 3.7 µM -6% | [3]; at 11.0 µM -4% | [3]; at 33.0 µM -8% | [3]; at 100.0 µM -11%

CS(=O)(=O)OCCN(CCOS(C)(=O)=O)c1ccc(C=O)cc1
inactive: [4]; at 1.2 µM 11% | [4]; at 3.7 µM 33% | [4]; at 11.0 µM 62% | [5]; at 1.2 µM 4% | [5]; at 3.7 µM 6% | [5]; at 11.0 µM 9% | [5]; at 33.0 µM 30% | [5]; at 100.0 µM 51% | [6]; at 1.2 µM 5% | [6]; at 3.7 µM 13% | [6]; at 11.0 µM 32% | [6]; at 33.0 µM 58% | [7]; at 1.2 µM 16% | [7]; at 3.7 µM 34% | [7]; [16] 33% | [7]; at 11.0 µM 60% | [8]; at 1.2 µM 8% | [8]; at 3.7 µM 20% | [8]; [16] 29% | [8]; at 11.0 µM 43% | [9]; at 1.2 µM 22% | [9]; at 3.7 µM 36% | [9]; at 11.0 µM 63% | [10]; [16] 26% | [11]; at 1.2 µM -10% | [11]; at 3.7 µM -1% | [11]; at 11.0 µM 15% | [11]; at 33.0 µM 35% | [11]; at 100.0 µM 65% | [12]; [16] 8% | [12]; at 50.0 µM 65.2% | [13]; at 1.2 µM -6% | [13]; at 3.7 µM -3% | [13]; [16] -8% | [13]; at 11.0 µM 10% | [13]; at 33.0 µM 38% | [13]; [17] 37% | [14]; at 1.2 µM -1% | [14]; at 3.7 µM 12% | [14]; at 11.0 µM 18% | [14]; at 33.0 µM 43% | [15]; at 1.2 µM 2% | [15]; at 3.7 µM 11% | [15]; at 11.0 µM 25% | [15]; at 33.0 µM 53% | [1]; at 1.2 µM 15% | [1]; at 3.7 µM 35% | [1]; at 11.0 µM 58%
active: [4]; at 33.0 µM 83% | [4]; at 100.0 µM 91% | [6]; at 100.0 µM 78% | [7]; at 33.0 µM 80% | [7]; [17] 84% | [7]; at 50.0 µM 79.3% | [7]; at 100.0 µM 92% | [8]; at 33.0 µM 75% | [8]; [17] 88% | [8]; at 50.0 µM 83.6% | [8]; at 100.0 µM 90% | [9]; at 33.0 µM 82% | [9]; at 100.0 µM 91% | [10]; [17] 80% | [10]; at 50.0 µM 79.4% | [12]; [17] 74% | [13]; at 50.0 µM 73.2% | [13]; at 100.0 µM 72% | [14]; at 100.0 µM 85% | [15]; at 100.0 µM 82% | [1]; at 33.0 µM 80% | [1]; at 100.0 µM 89% | [2]; [16] 76% | [2]; [17] 95% | [2]; at 50.0 µM 91% | [3]; at 1.2 µM 85% | [3]; at 3.7 µM 92% | [3]; at 11.0 µM 95% | [3]; at 33.0 µM 96% | [3]; at 100.0 µM 96%

C=CC[N+]12CN3CN(CN(C3)C1)C2
active: [8]; [17] 70% | [8]; at 100.0 µM 98% | [10]; [17] 98% | [11]; at 100.0 µM 70% | [12]; [17] 96% | [13]; at 33.0 µM 75% | [13]; [17] 97% | [13]; at 100.0 µM 94% | [15]; at 100.0 µM 74%
inactive: [4]; at 1.2 µM -8% | [4]; at 3.7 µM 5% | [4]; at 11.0 µM -11% | [4]; at 33.0 µM -5% | [4]; at 100.0 µM 29% | [5]; at 1.2 µM 7% | [5]; at 3.7 µM 2% | [5]; at 11.0 µM -31% | [5]; at 33.0 µM 16% | [5]; at 100.0 µM 68% | [7]; at 1.2 µM 8% | [7]; at 3.7 µM -1% | [7]; [16] 38% | [7]; at 11.0 µM -21% | [7]; at 33.0 µM -3% | [7]; [17] 65% | [7]; at 50.0 µM 29.8% | [7]; at 100.0 µM 32% | [8]; at 1.2 µM -12% | [8]; at 3.7 µM -24% | [8]; [16] 43% | [8]; at 11.0 µM -31% | [8]; at 33.0 µM 45% | [8]; at 50.0 µM 20.6% | [9]; at 1.2 µM -35% | [9]; at 3.7 µM -34% | [9]; at 11.0 µM -31% | [9]; at 33.0 µM -16% | [9]; at 100.0 µM 31% | [10]; [16] -2% | [10]; at 50.0 µM 59.8% | [11]; at 1.2 µM -24% | [11]; at 3.7 µM -32% | [11]; at 11.0 µM -17% | [11]; at 33.0 µM -9% | [12]; [16] 67% | [12]; at 50.0 µM 7.55% | [13]; at 1.2 µM -1% | [13]; at 3.7 µM 12% | [13]; [16] 20% | [13]; at 11.0 µM 12% | [13]; at 50.0 µM 2.1% | [14]; at 1.2 µM -49% | [14]; at 3.7 µM -52% | [14]; at 11.0 µM -52% | [14]; at 33.0 µM -28% | [14]; at 100.0 µM 23% | [15]; at 1.2 µM -25% | [15]; at 3.7 µM -22% | [15]; at 11.0 µM -23% | [15]; at 33.0 µM 13% | [1]; at 1.2 µM -20% | [1]; at 3.7 µM -17% | [1]; at 11.0 µM -21% | [1]; at 33.0 µM -4% | [1]; at 100.0 µM 43% | [2]; [16] 38% | [2]; [17] 52% | [2]; at 50.0 µM 10.2% | [3]; at 1.2 µM 18% | [3]; at 3.7 µM 19% | [3]; at 11.0 µM -13% | [3]; at 33.0 µM 13% | [3]; at 100.0 µM 12%
